PubChem BioAssay (NCI)
About 83,000 compounds went through this panel and 20% of them were active in at least one assay; those are over-represented in the sample as a whole.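 Cell lines were cultured in 96-well plates, exposed to a single compound concentration, and assessed for percent growth 48 hours later.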 A number with no mark means an inactive call. Activity calls are given as the source filed them. Rule for the calls: active = growth percent below 10; inactive = the rest.

Experiments:
Experiment in all cases: NCI-60 one-dose screen, 48 h (100 = growth as untreated, 0 = no growth, -100 = all killed)
SK-MEL-2 melanoma = settings: 10 µM unless noted
EKVX NSCLC = settings: 10 µM unless noted
SN12C renal = settings: 10 µM unless noted
UO-31 renal = settings: 10 µM unless noted
TK-10 renal = settings: 10 µM unless noted
ACHN renal = settings: 10 µM unless noted
CAKI-1 renal = settings: 10 µM
CCRF-CEM leukemia = settings: 10 µM unless noted
MOLT-4 leukemia = settings: 10 µM unless noted
A498 renal = settings: 10 µM unless noted

| SMILES | growth (SK-MEL-2 melanoma) | growth (EKVX NSCLC) | growth (SN12C renal) | growth (UO-31 renal) | growth (TK-10 renal) | growth (ACHN renal) | growth (CAKI-1 renal) | growth (CCRF-CEM leukemia) | growth (MOLT-4 leukemia) | growth (A498 renal) |
| --- | --- | --- | --- | --- | --- | --- | --- | --- | --- | --- |
| O=c1[nH]c(CCl)nc2c1cnn2-c1ccccc1 | -89.8% (active) | 100% | 99.8% | -20.9% (active) | 154% | 96.7% | 97.6% | 101% | 104% | – |
| N#Cc1c(NC(=O)c2ccc(F)c(Cl)c2)sc2c1CCC(=O)C2 | 18.3% | 13.1% | 4.43% (active) | -99% (active) | 15.3% | -98.8% (active) | -67% (active) | 8.21% (active) | 3.13% (active) | – |
| CCN1C/C(=N\S(=O)(=O)c2ccccc2)N(CC)C1=S | 104% | 99% | 98.1% | 89.9% | 100% | 102% | 95.3% | – | 101% | – |
| CC(=O)NC(C)(C)C(=O)N[C@@H](C)C(=O)NC(C)(C)C(=O)N[C@@H](C)C(=O)NC(C)(C)C(=O)N[C@@H](C)C(=O)N[C@@H](CCC(N)=O)C(=O)NC(C)(C)C(=O)N[C@H](C(=O)NC(C)(C)C(=O)NCC(=O)N[C@@H](CC(C)C)C(=O)NC(C)(C)C(=O)N1CCC[C@H]1C(=O)N[C@H](C(=O)NC(C)(C)C(=O)NC(C)(C)C(=O)N[C@@H](CCC(N)=O)C(=O)N[C@@H](CCC(N)=O)C(=O)N[C@H](CO)CC1CCCCC1)C(C)C)C(C)C | 5.52% [5 µM] (active) | 52% [5 µM] | 21.2% [5 µM] | 53.1% [5 µM] | 38.8% [5 µM] | 72.2% [5 µM] | – | 55.6% [5 µM] | 55.1% [5 µM] | 52.3% [5 µM] |
| CC1=CC(=O)CC(C)(C)[C@@]1(O)/C=C/C(C)=C\C(=O)O | -52.4% (active) | -29.6% (active) | -15.1% (active) | -31.6% (active) | -25.5% (active) | -7.21% (active) | – | 0.0714% (active) | -9.99% (active) | -72.7% (active) |
| C#CCOc1ccc(C(Nc2ccc(OC)cc2)c2nnnn2C2CCCCC2)cc1 (stereo not drawn) | 104% | 87.4% | 96.5% | 80.4% | 112% | 97.3% | 76.5% | – | 91.4% | – |
| COC1=C(c2ccccc2)C(=O)C(OC)=C(c2ccccc2)C1=O | 101% | 99% | 102% | 89.8% | 107% | 117% | – | 10.9% | -7.74% (active) | 89.7% |
| COc1ccc(/C=C/C(=O)c2nnn(-c3ccc(C(=O)O)cc3)c2C)cc1OC | 101% | 93.9% | 92.2% | 79.3% | 113% | 91.4% | 95.9% | 87.7% | 97.7% | – |
| C=C(C)[C@@H]1CC[C@]2(COS(C)(=O)=O)CC[C@]3(C)[C@H](CC[C@@H]4[C@@]5(C)CCCNC(C)(C)[C@@H]5CC[C@]43C)[C@@H]12 | 94.7% | 89.2% | 76% | 81.5% | 107% | 99.2% | 86.8% | – | 29.5% | – |
| CN(C)c1ccc(/C=N/Nc2nc(N/N=C/c3ccc(N(C)C)cc3)nc(N3CCOCC3)n2)cc1 | 98.6% | 95.4% | 89.2% | 90.7% | 110% | 104% | 96% | – | 96.7% | – |
| Cc1cc(NS(=O)(=O)c2ccc(-c3cnc(C4CC4)o3)cc2)ccc1I | 63.3% | 42.6% | 43.5% | 48.7% | 75.6% | 45.1% | 39.3% | 19.1% | 40.8% | – |
| C/C=C/[C@@H]1C=C[C@@H]2C[C@H](C)CC[C@H]2[C@]1(C)/C(O)=C1/C(=O)[C@H](CO)N(C)C1=O | 79.2% | 55.6% | 45.8% | 56.2% | 67.7% | 73.7% | – | 40.4% | 60.6% | 43.5% |
| CN(c1ccc(F)cc1)S(=O)(=O)c1ccc(-c2cnc(C3CC3)o2)cc1 | 77.6% | 46.9% | 37.3% | 44.5% | 91.9% | 43% | 39% | 16.4% | 25.6% | – |
| CN(C)C(=O)c1ccccc1-n1cnc2ccccc2c1=O | 107% | 101% | 92.7% | 92.8% | 97.6% | 96.3% | 90.1% | 97.4% | 102% | – |
| NS(=O)(=O)c1ccc(Nc2nc(N/N=C/c3ccc(F)cc3)nc(Nc3ccccc3)n2)cc1 | -9.45% (active) | 62.7% | 50.3% | 66.2% | 1.71% (active) | 80.8% | 56.8% | 20% | 21.8% | – |
| C#C[C@]1(O)CC[C@H]2[C@@H]3CC=C4c5sc(Nc6nc(C)cc(OC)n6)nc5CC[C@]4(C)[C@H]3CC[C@@]21C | 58.2% | 41.8% | 73% | -1.87% (active) | 121% | – | 19.2% | 12.7% | 7.93% (active) | 18.7% |
| CC(C)=CCc1c(O)c(CC=C(C)C)c2c(c1O)C(=O)C1=C[C@@H]3C[C@H]4C(C)(C)O[C@@](C/C=C(\C)C(=O)O)(C3=O)[C@@]14O2 | -53% (active) | -3.05% (active) | 12.3% | -30.9% (active) | – | -0.932% (active) | – | 1.76% (active) | 1.93% (active) | -31.6% (active) |
| Oc1ccc(CSc2nnc(-c3ccccc3)n2-c2ccccc2)c2cccnc12 | 30.8% | 18.5% | 19.5% | -19.8% (active) | 27.3% | – | 10.5% | 9.93% (active) | 15.6% | 12.7% |
| CC(=O)c1ccc(NC(=O)COc2ccc(C3SCC(=O)N3c3ccc(Br)cc3)cc2)cc1 (stereo not drawn) | 96.2% | 94.4% | 95.1% | 84.2% | 103% | – | 89.2% | 89.9% | 96.8% | – |
| Oc1ccccc1-c1nnc(SCc2ccc(O)c3ncccc23)o1 | 34.1% | 53.1% | 18.5% | 14.7% | 43.9% | – | 25.3% | 28.1% | 36.3% | 81.7% |
| CC(C)=CCc1c2c(c(O)c3c1O[C@]14C(=C[C@@H]5C[C@H]1C(C)(C)O[C@@]4(C/C=C(/C)C(=O)O)C5=O)C3=O)CC(O)C(C)(C)O2 (stereo partly drawn) | -71.3% (active) | -32.5% (active) | 12.9% | -57.1% (active) | – | -11% (active) | – | 5.72% (active) | -7.09% (active) | -75.6% (active) |
| CCC(=O)Nc1cc(Nc2cc(NC3CC3)n3ncc(C#N)c3n2)ccc1C | 32.6% | 39.1% | 43.4% | 19.7% | 15.5% | – | 14.7% | 17.1% | 40.1% | -21.5% (active) |
| O=C1[C@@H]2Cc3c([nH]c4ccccc34)[C@H](c3c(Cl)cccc3Cl)N2C(=O)CN1C1CCN(Cc2c(F)cccc2F)CC1 | 110% | 60.6% | 50.6% | 74.9% | 106% | – | 78.6% | 65.5% | 58.8% | 103% |
| C=C(C)C(=O)O[C@H]1C[C@@]2(C)OC(=CC2=O)/C(C)=C\[C@H]2OC(=O)C(=C)[C@H]12 | -28% (active) | 21.1% | – | -88.9% (active) | -76.3% (active) | -11.7% (active) | 5.49% (active) | -31.8% (active) | -4.17% (active) | 21% |
| O=S(=O)(Nc1cc(Cl)cc(Cl)c1)c1ccc(-c2cnc(C3CC3)o2)cc1 | 56.8% | 43.9% | 50.6% | 53% | 76.1% | – | 11.8% | 17.2% | 32.6% | 15.7% |
